Test systems include HCT-15 colon; SNB-75 CNS; SNB-19 CNS; U251 CNS; PC-3 prostate; SK-MEL-5 melanoma; UACC-62 melanoma; LOX IMVI melanoma; SK-MEL-2 melanoma; EKVX NSCLC; SN12C renal; UO-31 renal; TK-10 renal; ACHN renal; CAKI-1 renal; CCRF-CEM leukemia; MOLT-4 leukemia; SK-MEL-28 melanoma.
What all share (assay): NCI-60 one-dose screen, 48 h (100 = growth as untreated, 0 = no growth, -100 = all killed)
What all share (conditions): 10 µM unless noted

The structures appear in SMILES notation. Compounds without any hit were thinned out: in the full panel of roughly 83,000, 20% have a hit.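 Step 1: grow cells in 96-well plates. Step 2: add test compound at a single concentration. Step 3: incubate 48 h. Step 4: record percent growth.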 A number with no mark means an inactive call. Active and inactive are the calls of the source. Rule for the calls: active = growth percent below 10; inactive = the rest.

Regarding `COc1ccc(C(=O)NNc2nc(Cl)nc(N3CCN(C(c4ccccc4)c4ccccc4)CC3)n2)cc1`, the growth with HCT-15 colon is -37% (active); in the assay on SNB-75 CNS it was 61.5%; in the assay on SNB-19 CNS it was 45.4%; in the assay with U251 CNS, 71.4%; in the assay with PC-3 prostate, -13.3% (active); in the assay with SK-MEL-5 melanoma, 90.7%. Moreover, the growth in the assay on UACC-62 melanoma is 33.1%; with LOX IMVI melanoma, -64.3% (active); with SK-MEL-2 melanoma it was 48.8%; in the assay on EKVX NSCLC, 82.4%; with SN12C renal, 21.1%; in the assay with UO-31 renal, 87%. In addition, the growth was 95% in the assay on TK-10 renal; 22.8% in the assay with ACHN renal; 21.2% in the assay with CAKI-1 renal; -8.69% (active) in the assay with CCRF-CEM leukemia; -39.2% (active) in the assay with MOLT-4 leukemia.

As for `O=C(N/N=C/c1cc2ccccc2n2nnnc12)Nc1ccccc1`, the growth in the assay with HCT-15 colon is 98.3%; in the assay on SNB-75 CNS, 103%; with SNB-19 CNS, 97.1%; in the assay on U251 CNS it was 104%; in the assay on PC-3 prostate, 101%; with SK-MEL-5 melanoma, 101%. Besides, the growth in the assay on UACC-62 melanoma was 100%; with LOX IMVI melanoma it was 108%; with SK-MEL-28 melanoma, 113%; in the assay on SK-MEL-2 melanoma, 105%; in the assay on SN12C renal, 100%; in the assay with UO-31 renal, 94.1%. Besides, the growth with TK-10 renal is 101%; in the assay with ACHN renal it was 108%; in the assay with CAKI-1 renal, 94.5%; with CCRF-CEM leukemia, 103%; in the assay with MOLT-4 leukemia it was 101%.

Take `COc1ccc(C(=O)/C=C/c2cc3ccccc3n3nnnc23)cc1`: the growth in the assay on HCT-15 colon is 97.3%; with SNB-75 CNS, 98.3%; in the assay with SNB-19 CNS, 99.1%; in the assay on U251 CNS, 101%; in the assay with PC-3 prostate it was 103%; in the assay with SK-MEL-5 melanoma, 103%. The growth with UACC-62 melanoma is 97.7%; in the assay with LOX IMVI melanoma, 104%; in the assay on SK-MEL-28 melanoma it was 110%; in the assay on SK-MEL-2 melanoma, 106%; with SN12C renal, 102%; with TK-10 renal, 104%. Besides, the growth with ACHN renal was 106%; with CAKI-1 renal it was 88.8%; in the assay with CCRF-CEM leukemia, 101%; in the assay on MOLT-4 leukemia, 103%.
